Experiment [1] relates to Human papillomavirus type 1a protein E7 (residues 44-93). As to the kind of experiment: small molecules binding HPV E7 44-93 – biochemical, small-molecule microarray, residues 44-93, 635 nm fluorescence, primary screen (AID 1108).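 Further: E7 fragment applied at 1 µg/mL in TBST for 1 h at 4 C; score combines spot fluorescence with its signal to noise ratio.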 Conditions: fluorescence 635 nm, higher = more signal.
A short description of experiment [2]: hepatitis C replication reporter changes, two-sided – Huh7 cells, luciferase reporter, HCV replication inhibitor project, primary screen (AID 1109).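 Further: huh7 hepatoma cells harbouring a luciferase neomycin HCV replicon reporter; luciferase luminescence as measure of HCV replicon replication; test concentration not given here.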 As to conditions: Huh7 HCV replicon luciferase reporter, 48 h; higher = more signal. For orientation: In a reporter assay the amount or activity of a reporter protein is the signal.
The target of experiment [3] is Left-right determination factor 2 (Homo sapiens) (UniProt O00292). Put plainly: small molecules binding LEFTY2 protein – biochemical, small-molecule microarray, 635 nm fluorescence scan, primary screen (AID 1110). As to conditions: higher = more signal.
Chain of Left-right determination factor 2 (Homo sapiens) (O00292 whole entry, looked up): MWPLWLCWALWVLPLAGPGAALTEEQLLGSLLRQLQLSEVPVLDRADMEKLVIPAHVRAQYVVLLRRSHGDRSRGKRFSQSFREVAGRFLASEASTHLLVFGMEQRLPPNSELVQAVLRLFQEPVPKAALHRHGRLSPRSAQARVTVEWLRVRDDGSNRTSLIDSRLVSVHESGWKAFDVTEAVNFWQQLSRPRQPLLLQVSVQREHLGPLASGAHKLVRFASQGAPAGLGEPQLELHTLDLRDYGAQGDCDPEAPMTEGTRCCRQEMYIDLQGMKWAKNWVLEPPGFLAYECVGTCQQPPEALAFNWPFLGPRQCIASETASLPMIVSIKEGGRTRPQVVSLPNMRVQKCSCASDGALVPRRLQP
In experiment [4] the target is Calmodulin-1 (Homo sapiens) (UniProt P0DP23). As to the kind of experiment: small molecules binding calmodulin-1 with EGTA – biochemical, small-molecule microarray, Cy5-labelled CALM1, profiling panel (AID 1111).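 Further: labelled calmodulin applied in Tris saline Tween buffer holding calcium plus EGTA and DTT.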 As to conditions: Cy5-CALM1 binding fluorescence, higher = more signal.
Experiment [5] has the same target. As to the kind of experiment: small molecules binding Ca-loaded calmodulin-1 – biochemical, small-molecule microarray, Cy5-labelled CALM1, plus calcium, artefact control for SMM control-protein annotation, profiling panel (AID 1112).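 Further: score merges spot fluorescence with signal to noise from triplicate slides.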 Conditions: Cy5-CALM1 binding fluorescence, higher = more signal.
The nature of experiment [6]: probe aWnt5a binding to arrayed compounds – biochemical, biotinylated probe, 635/667 nm fluorescence, primary screen (AID 1113).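 Further: score merges 667 nm fluorescence intensity with signal-to-noise per printed feature.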 As to conditions: small-molecule microarray, higher = more signal.
Experiment [7] can be described thus: probe aShh binding to arrayed compounds – biochemical, biotinylated probe, 635/667 nm fluorescence, primary screen (AID 1114).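 Further: probe is biotin-labelled aShh protein from a stem cell growth factor screen; measures binding of labelled protein to compounds printed on the slide; score merges feature fluorescence at 667 nm with signal-to-noise.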 Conditions: small-molecule microarray, higher = more signal.
The nature of experiment [8]: probe aNog binding to arrayed compounds – biochemical, biotinylated probe, 635/667 nm fluorescence, primary screen (AID 1115).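 Further: probe is biotinylated aNog protein used at 0.15 µg/mL for 1 h at 4 C; z-score combines 667 nm fluorescence of each spot with its signal to noise.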 As to conditions: small-molecule microarray, higher = more signal.
Experiment [9] deals with Torsin-1A-interacting protein 1 (Homo sapiens) (UniProt Q5JTV8). As to the kind of experiment: compound microarray binding of lysate hLAP1 – cell lysate, small-molecule microarray, COS7 lysate, 635/667 nm fluorescence, primary screen (AID 1116). Conditions: 635 nm fluorescence, higher = more signal.
Chain of Torsin-1A-interacting protein 1 (Homo sapiens) (Q5JTV8 whole entry, looked up): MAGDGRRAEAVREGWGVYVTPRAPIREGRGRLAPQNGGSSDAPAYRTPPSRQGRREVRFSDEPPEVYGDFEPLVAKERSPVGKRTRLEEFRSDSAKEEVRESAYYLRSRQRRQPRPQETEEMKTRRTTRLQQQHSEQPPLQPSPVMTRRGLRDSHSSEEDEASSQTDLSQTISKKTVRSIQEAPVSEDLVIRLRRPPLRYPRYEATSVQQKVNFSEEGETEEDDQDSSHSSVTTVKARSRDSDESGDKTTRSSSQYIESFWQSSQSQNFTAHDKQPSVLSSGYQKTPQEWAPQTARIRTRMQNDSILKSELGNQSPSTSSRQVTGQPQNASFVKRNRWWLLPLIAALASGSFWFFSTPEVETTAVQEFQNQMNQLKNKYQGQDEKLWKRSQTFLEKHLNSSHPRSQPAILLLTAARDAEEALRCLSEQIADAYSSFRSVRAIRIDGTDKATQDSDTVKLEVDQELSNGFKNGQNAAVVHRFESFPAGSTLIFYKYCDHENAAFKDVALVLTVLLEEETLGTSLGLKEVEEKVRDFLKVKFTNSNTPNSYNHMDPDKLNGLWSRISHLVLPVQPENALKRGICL
Experiment [10] addresses Alpha-bungarotoxin (Bungarus multicinctus) (UniProt P60615). Put plainly: compounds binding labelled alpha-BTX control protein – biochemical, small-molecule microarray, Alexa647 label, 635/667 nm fluorescence, artefact control for SMM control protein annotation, profiling panel (AID 1117). Conditions: alpha-BTX-A647 binding fluorescence, higher = more signal.
The target of experiment [11] is Albumin (Bos taurus) (UniProt P02769). Put plainly: compounds binding labelled BSA control protein – biochemical, small-molecule microarray, Alexa647 label, 635/667 nm fluorescence, artefact control for SMM control protein annotation, profiling panel (AID 1118).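 Further: score merges 667 nm emission intensity and signal-to-noise per printed compound spot.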 As to conditions: BSA-A647 binding, fluorescence 635 nm, higher = more signal.
Chain of Albumin (Bos taurus) (P02769 whole entry, looked up): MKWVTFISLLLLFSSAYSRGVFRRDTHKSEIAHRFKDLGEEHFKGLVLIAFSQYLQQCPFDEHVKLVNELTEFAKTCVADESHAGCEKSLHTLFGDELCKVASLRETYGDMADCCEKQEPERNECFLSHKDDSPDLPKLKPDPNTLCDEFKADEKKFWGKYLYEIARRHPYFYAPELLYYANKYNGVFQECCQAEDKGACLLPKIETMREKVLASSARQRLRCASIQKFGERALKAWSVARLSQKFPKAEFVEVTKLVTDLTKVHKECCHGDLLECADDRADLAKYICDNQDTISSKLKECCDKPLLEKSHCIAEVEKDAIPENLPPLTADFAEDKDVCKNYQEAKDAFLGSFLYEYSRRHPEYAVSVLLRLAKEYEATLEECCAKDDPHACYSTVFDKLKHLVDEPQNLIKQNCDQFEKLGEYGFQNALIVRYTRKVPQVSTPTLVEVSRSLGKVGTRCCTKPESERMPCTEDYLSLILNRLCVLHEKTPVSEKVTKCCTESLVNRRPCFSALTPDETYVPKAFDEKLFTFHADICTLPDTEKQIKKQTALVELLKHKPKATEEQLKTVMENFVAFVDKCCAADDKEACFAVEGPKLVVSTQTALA
The nature of experiment [12]: probe aXIP binding to arrayed compounds – biochemical, NeuroSMM set, 635/667 nm fluorescence, primary screen (AID 1119).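 Further: probe is the protein aXip251-270 applied at 1 µg/mL to compound-printed slides; binding of probe to printed compounds measured as 667 nm fluorescence plus signal to noise.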 As to conditions: small-molecule microarray, higher = more signal, called active from +8 up or from −8 down.
Experiment [13] can be described thus: probe aNOTCH3 binding on compound microarray – biochemical, small-molecule microarray, 635/667 nm fluorescence, primary screen (AID 1120).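 Further: probe is a biotin-tagged antibody raised against NOTCH3 rather than NOTCH3 protein; score merges spot fluorescence near 667 nm with spot signal to noise.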 As to conditions: higher = more signal.
Experiment [14] in a line: probe aNOTCH2 binding on compound microarray – biochemical, small-molecule microarray, 635/667 nm fluorescence, primary screen (AID 1121).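 Further: score merges feature fluorescence read at 667 nm with its signal to noise.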 Conditions: higher = more signal.
Experiment [15] has as its target Carbonic anhydrase 2 (Homo sapiens) (UniProt P00918). As to the kind of experiment: compounds binding carbonic anhydrase 2 – biochemical, small-molecule microarray, Alexa647-labelled CAII, profiling panel (AID 1122). Conditions: CAII-A647 binding fluorescence, higher = more signal.
Experiment [16] in a line: COS7 lysate on small-molecule microarray, probe aHis, 635 nm (AID 1123).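 Further: z-score combines 667nm fluorescence intensity with signal-to-noise per printed compound spot.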 Conditions: COS7 cell lysate, fluorescence, higher = more signal.
The nature of experiment [17]: probe aLAP1 signal on lysate-treated microarray – cell lysate, small-molecule microarray, COS7 lysate, primary screen (AID 1124).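 Further: lysate comes from COS7 cells expressing LAP1 and is applied at 0.3 µg/mL; score merges spot fluorescence near 667 nm with signal-to-noise over triplicate slides.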 As to conditions: probe aLAP1, fluorescence, higher = more signal.
Experiment [18] relates to Sam68 (KHDRBS1). Put plainly: compounds binding KHDRBS1 protein – biochemical, small-molecule microarray, 635 nm fluorescence, primary screen (AID 1125).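 Further: score merges 667 nm channel intensity with signal to noise over triplicate slides.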 As to conditions: higher = more signal.
Experiment [19] has as its system Chordin-like protein 2 (CHRDL2). Put plainly: compounds binding chordin-like 2 – biochemical, small-molecule microarray, 635 nm fluorescence, primary screen (AID 1126).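 Further: printed compound slides probed with Chrdl2 protein at 4 µg/mL for 1 h at 4 C; score merges 667 nm emission intensity with signal to noise over three replicate slides.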 Conditions: fluorescence 635 nm, higher = more signal.
Experiment [20] concerns the target Concanavalin-A (Canavalia ensiformis) (UniProt P02866). As to the kind of experiment: compounds binding concanavalin A lectin – biochemical, small-molecule microarray, Alexa647 label, 635 nm, artefact control for SMM control protein annotation, primary screen (AID 1127).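 Further: z combines 667 nm emission intensity with signal-to-noise across three replicate slides.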 As to conditions: ConA-A647 binding fluorescence, higher = more signal.

In PubChem BioAssay one finds composite z-score, z-score and composite Z-score data, which are given here for 5 compounds.

Activity calls are given as the source filed them.

Chain of Alpha-bungarotoxin (Bungarus multicinctus) (P60615 whole entry, looked up): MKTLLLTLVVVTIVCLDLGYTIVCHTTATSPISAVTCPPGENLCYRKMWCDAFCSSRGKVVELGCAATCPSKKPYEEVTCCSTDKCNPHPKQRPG
Chain of Concanavalin-A (Canavalia ensiformis) (P02866 whole entry, looked up): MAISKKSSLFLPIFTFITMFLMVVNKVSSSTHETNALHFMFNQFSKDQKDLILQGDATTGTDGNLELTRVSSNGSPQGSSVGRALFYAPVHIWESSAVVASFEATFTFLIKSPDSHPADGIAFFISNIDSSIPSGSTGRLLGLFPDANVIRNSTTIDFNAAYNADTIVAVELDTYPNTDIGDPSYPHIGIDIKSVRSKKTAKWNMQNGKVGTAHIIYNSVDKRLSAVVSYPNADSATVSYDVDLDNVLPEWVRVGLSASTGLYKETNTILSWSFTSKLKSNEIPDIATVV

As to `C[C@]12C(=O)N(CCCCCO)[C@@H]3C(=O)N(c4ccc(Cl)cc4)CC=CC31O[C@@H]1/C=C\CCCOC(=O)C12` (stereo not given in full), the composite z-score in [1] was -1.86; in [3], -1.95; in experiment [4], -0.811; in [5] it was 1.22; in experiment [6] it was -0.23; in experiment [7], -0.138. Besides, the composite z-score in experiment [8] is -0.125; in experiment [9] it was -0.579; in experiment [10] it was -0.797; in experiment [11], 0.153; in experiment [13], -0.376; in experiment [14] it was -0.14. Further, the composite z-score in experiment [15] was -0.247; in experiment [16] it was -0.947; in [17], -0.615; in [18], -0.698; in experiment [19], -1.12; in [20], -1.02. This compound showed a z-score in experiment [2] of -0.381. Further, the composite Z-score in [12] is 0.312 (inactive).

`O=C1C[C@@](C(=O)NCc2ccccc2)(c2ccc([N+](=O)[O-])cc2)[C@@H](c2ccc(CO)cc2I)N1C1CCCCC1`: the composite z-score in [1] was 1.14; in [3], 0.597; in [4] it was 0.261; in [5], 0.315; in experiment [6] it was 0.0733; in experiment [7], 0.192. In addition, the composite z-score in experiment [8] is -0.175; in experiment [9], 0.52; in experiment [10], 0.414; in [11] it was -0.13; in [13], 0.446; in experiment [14], 0.202. The composite z-score is 0.448 in [15]; 1.15 in experiment [16]; -0.0355 in [17]; 1.23 in experiment [18]; 0.633 in experiment [19]; 0.957 in experiment [20]. For the same compound, the z-score in experiment [2] was -2.36. In [12], the composite Z-score is -0.0966 (inactive).

`COc1ccc(C(=O)Nc2ccc3c(c2)[C@]2(O[C@@H](CCO)[C@H]([Si](C)(C)c4ccc(OC)cc4)[C@H]2C)C(=O)N3Cc2ccccc2)cc1`: the composite z-score in experiment [1] is 0.958; in [3], 0.793; in experiment [4], 0.475; in experiment [5] it was 0.57; in experiment [6] it was -0.13; in [7] it was 0.0062. Besides, the composite z-score in experiment [8] is -0.295; in [9], 0.422; in experiment [10] it was 0.375; in experiment [11] it was -0.58; in experiment [13], -0.242; in [14], -0.135. Further, the composite z-score in [15] is 0.0277; in [16] it was -0.0175; in [17], -0.352; in [18], 1.01; in experiment [19], 0.845; in experiment [20], 0.908. This compound also gave a z-score in experiment [2] of -5.23. For the same compound, the composite Z-score in experiment [12] is 0.131 (inactive).

Consider `COc1cc2c(cc1OC)CN(C(=O)[C@@H]1[C@H]3C(=O)O[C@H](c4ccccc4)[C@H](c4ccccc4)N3[C@H](c3ccc(O)cc3)[C@@]13C(=O)Nc1ccc(C#CCNC(N)=O)cc13)CC2`, for which the composite z-score is 0.762 in experiment [1]; 0.382 in experiment [3]; 0.186 in experiment [4]; -0.0936 in experiment [5]; -0.0367 in experiment [6]; 0.0062 in experiment [7]. Further, the composite z-score in [8] is -0.115; in experiment [9], 0.0623; in experiment [10], 0.469; in [11] it was 0.0738; in experiment [13], 0.114; in experiment [14], -0.182. Further, the composite z-score was -0.0348 in experiment [15]; 0.276 in experiment [16]; 1.06 in experiment [17]; 0.425 in experiment [18]; 0.498 in experiment [19]; 0.826 in experiment [20]. Moreover, the z-score in experiment [2] was -0.126. The composite Z-score in [12] was 0.507 (inactive).

On to `COCC1=C([C@H](O)CCc2ccccc2)[C@H](CO)[C@@H]2C(=O)N(C)C(=O)[C@@H]2C1`, for which the composite z-score is -0.121 in [1]; 0.394 in experiment [3]; -0.205 in experiment [4]; -0.783 in experiment [5]; -0.104 in experiment [6]; -0.164 in experiment [7]. In addition, the composite z-score in [8] is -0.172; in experiment [9], 0.478; in [10], -0.152; in experiment [11] it was 0.218; in [13], 0.0893; in experiment [14], -0.0502. Moreover, the composite z-score was 0.426 in experiment [15]; -0.0175 in experiment [16]; 0.0165 in experiment [17]; 0.322 in experiment [18]; 0.758 in [19]; -0.0605 in experiment [20]. The same compound showed a z-score in experiment [2] of 0.216. In addition, the composite Z-score in [12] was -0.222 (inactive).
